The results in this text go back to PubChem BioAssay.

What all share (assay): modulators of BK channel variants, profiling panel, selectivity assay, cell-based, U2OS BacMam, thallium flux, beta subunits (AID 1259406);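 also: initial slope of Thallos dye fluorescence rise after thallium is added; log ratio against the mean of 0.3% DMSO vehicle wells on the same plate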
In one experiment the test system is F380Y/beta2Delta. The settings on record: at 30 µM.
Another experiment relates to F380Y/beta4. The settings on record: at 30 µM.
The target in experiment [1] is Calcium-activated potassium channel subunit alpha-1 (Homo sapiens) + Leucine-rich repeat-containing protein 26 (Homo sapiens) (UniProt Q12791+Q2I0M4). The settings on record: F380Y/Slo1WT/gamma1, at 30 µM.
Calcium-activated potassium channel subunit alpha-1 (Homo sapiens) + Leucine-rich repeat-containing protein 26 (Homo sapiens), sequence (Q2I0M4 whole entry, looked up, one chain of several): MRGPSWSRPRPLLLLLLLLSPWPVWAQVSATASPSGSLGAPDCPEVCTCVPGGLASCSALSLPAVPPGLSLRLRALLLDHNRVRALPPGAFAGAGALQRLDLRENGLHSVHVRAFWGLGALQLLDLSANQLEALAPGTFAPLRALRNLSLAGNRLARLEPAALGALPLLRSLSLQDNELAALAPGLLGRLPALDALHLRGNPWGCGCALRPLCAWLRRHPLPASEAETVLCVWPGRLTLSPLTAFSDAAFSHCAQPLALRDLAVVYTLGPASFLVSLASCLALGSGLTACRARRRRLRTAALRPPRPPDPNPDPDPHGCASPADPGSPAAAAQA
For another experiment, the system named is R275C. The settings on record: at 30 µM.
A further experiment concerns R275C/beta1. To be noted: at 30 µM.
Another experiment deals with R275C/beta2Delta. To be noted: at 30 µM.
In another experiment the test system is R275C/beta4. To be noted: at 30 µM.
The test system of a further experiment is R275C/Slo1WT/beta2. The settings on record: at 30 µM.

SMILES strings stand for the structures. Values without a mark were called inactive. The source made the active and inactive calls.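 The calls were made as follows: active = thallium flux through the channel raised or lowered by more than 3 SD from vehicle-only wells, actives on both sides; inactive = the rest.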

Consider `CNNCc1ccc(C(=O)NC(C)C)cc1`, for which the log fold change Tl+ flux in the experiment with F380Y/beta2Delta was 0.00407; with F380Y/beta4, -0.0214; in experiment [1] it was -0.0918; with R275C, -0.164 (active); with R275C/beta1 it was -0.022; in the experiment with R275C/beta2Delta it was -0.0281. Also, the values for the log fold change Tl+ flux in the experiment with R275C/beta4 and in the experiment with R275C/Slo1WT/beta2 were 0.042 and 0.0113, respectively.
On to `CC(C)(O)c1ccccc1CC[C@@H](SCC1(CC(=O)O)CC1)c1cccc(/C=C/c2ccc3ccc(Cl)cc3n2)c1`, for which the log fold change Tl+ flux with F380Y/beta2Delta was 0.312 (active); in the experiment on F380Y/beta4, 0.64 (active); in experiment [1] it was 0.354 (active); in the experiment with R275C, 0.131 (active); in the experiment on R275C/beta1, 0.782 (active); in the experiment on R275C/beta2Delta it was 0.293 (active). For the same compound, the log fold change Tl+ flux in the experiment with R275C/beta4 was 0.977 (active); with R275C/Slo1WT/beta2, 0.13 (active).
Regarding `O=C1Nc2ccc(Cl)cc2[C@@](C#CC2CC2)(C(F)(F)F)O1`, the log fold change Tl+ flux in the experiment with F380Y/beta2Delta is 0.0472; in the experiment on F380Y/beta4, 0.0723; in experiment [1], 0.0446; in the experiment on R275C, -0.166 (active); with R275C/beta1, 0.275 (active); in the experiment with R275C/beta2Delta, 0.119 (active). In addition, the log fold change Tl+ flux in the experiment on R275C/beta4 is 0.11 (active); with R275C/Slo1WT/beta2, -0.0224.
For the compound `CCN1CCCC1CNC(=O)c1cc(S(=O)(=O)CC)c(N)cc1OC` (stereo not given), the log fold change Tl+ flux in the experiment with F380Y/beta2Delta is 0.0211; in the experiment on F380Y/beta4, 0.00308; in experiment [1] it was -0.0597; in the experiment on R275C, -0.0334; in the experiment on R275C/beta1, 0.00406; in the experiment with R275C/beta2Delta it was -0.0411. Also, the log fold change Tl+ flux with R275C/beta4 is -0.0037; in the experiment with R275C/Slo1WT/beta2 it was 0.0112.
Take `N#Cc1ccc(C(c2ccc(C#N)cc2)n2cncn2)cc1`: the log fold change Tl+ flux in the experiment with F380Y/beta2Delta is 0.0563; in the experiment on F380Y/beta4, 0.0185; in experiment [1] it was 0.0131; in the experiment on R275C, -0.0506; in the experiment on R275C/beta1, -0.0148; in the experiment on R275C/beta2Delta, -0.0137. Moreover, the log fold change Tl+ flux in the experiment with R275C/beta4 is -0.0251; in the experiment with R275C/Slo1WT/beta2, 0.00776.
As for `CC(=O)NS(=O)(=O)c1ccc(N)cc1`, the log fold change Tl+ flux is 0.0558 with F380Y/beta2Delta; 0.0262 with F380Y/beta4; -0.0364 in experiment [1]; 0.0168 in the experiment on R275C; -0.00538 in the experiment with R275C/beta1; -0.00501 in the experiment with R275C/beta2Delta. In addition, the results for the log fold change Tl+ flux in the experiment with R275C/beta4 and in the experiment on R275C/Slo1WT/beta2 were -0.00232 and 0.00853, respectively.
`Cc1ccnc2c1NC(=O)c1cccnc1N2C1CC1`: the log fold change Tl+ flux was 0.0168 with F380Y/beta2Delta; 0.0216 in the experiment with F380Y/beta4; -0.00356 in experiment [1]; -0.0605 in the experiment with R275C; -0.00377 in the experiment on R275C/beta1; 0.0164 in the experiment with R275C/beta2Delta. For the same compound, the log fold change Tl+ flux is -0.0208 in the experiment on R275C/beta4 and -0.00118 with R275C/Slo1WT/beta2.
Regarding `COc1cc2c(cc1OC)C(=O)C(CC1CCN(Cc3ccccc3)CC1)C2` (stereo not given), the log fold change Tl+ flux was 0.0718 in the experiment with F380Y/beta2Delta; 0.0262 with F380Y/beta4; -0.0241 in experiment [1]; -0.0742 with R275C; 0.0129 in the experiment with R275C/beta1; -0.0194 in the experiment on R275C/beta2Delta. The log fold change Tl+ flux in the experiment on R275C/beta4 was 0.00155; in the experiment on R275C/Slo1WT/beta2 it was 0.0243.
Consider `COc1ccc2nc(S(=O)Cc3ncc(C)c(OC)c3C)[nH]c2c1` (stereo not given), for which the log fold change Tl+ flux in the experiment on F380Y/beta2Delta was 0.0168; in the experiment with F380Y/beta4, 0.00709; in experiment [1], 0.0324; in the experiment on R275C, 0.00389; in the experiment with R275C/beta1, 0.0492; in the experiment with R275C/beta2Delta it was 0.00389. Also, the log fold change Tl+ flux in the experiment on R275C/beta4 is 0.0199; with R275C/Slo1WT/beta2 it was 0.0436.
With `Cc1cnc(NC(=O)C2=C(O)c3ccccc3S(=O)(=O)N2C)s1`, the log fold change Tl+ flux in the experiment on F380Y/beta2Delta is 0.0267; in the experiment with F380Y/beta4 it was 0.0475; in experiment [1], 0.0367; in the experiment with R275C it was -0.0331; with R275C/beta1 it was 0.00607; in the experiment on R275C/beta2Delta, 0.00306. Besides, the log fold change Tl+ flux is 0.00145 in the experiment with R275C/beta4 and 0.0334 in the experiment on R275C/Slo1WT/beta2.
Consider `CC(C)(C#N)c1cc(Cn2cncn2)cc(C(C)(C)C#N)c1`, for which the log fold change Tl+ flux in the experiment on F380Y/beta2Delta is 0.0269; with F380Y/beta4 it was -0.0138; in experiment [1], 0.043; with R275C it was -0.0232; in the experiment with R275C/beta1, 0.00836; in the experiment with R275C/beta2Delta, 0.00182. The log fold change Tl+ flux is -0.00704 in the experiment with R275C/beta4 and -0.000892 in the experiment with R275C/Slo1WT/beta2.
Turning to `CC(C)(C)NC(=O)[C@H]1CC[C@H]2[C@@H]3CC[C@H]4NC(=O)C=C[C@]4(C)[C@H]3CC[C@]12C`, the log fold change Tl+ flux in the experiment on F380Y/beta2Delta was 0.0468; in the experiment on F380Y/beta4, 0.00105; in experiment [1], -0.00445; with R275C it was -0.0443; in the experiment on R275C/beta1 it was -0.0219; in the experiment on R275C/beta2Delta, 0.0533. In addition, the log fold change Tl+ flux in the experiment with R275C/beta4 was 0.00132; in the experiment on R275C/Slo1WT/beta2 it was -0.0253.
As to `CCCc1nc(C)c2c(=O)[nH]c(-c3cc(S(=O)(=O)N4CCN(CC)CC4)ccc3OCC)nn12`, the log fold change Tl+ flux in the experiment on F380Y/beta2Delta was 0.0398; in the experiment with F380Y/beta4 it was 0.0304; in experiment [1], 0.0127; in the experiment on R275C it was -0.0462; in the experiment on R275C/beta1 it was 0.019; with R275C/beta2Delta, 0.017. The log fold change Tl+ flux was -0.00355 in the experiment on R275C/beta4 and 0.00306 in the experiment on R275C/Slo1WT/beta2.
As for `CC(C)[C@H](N)C(=O)OCCOCn1cnc2c(=O)[nH]c(N)nc21`, the log fold change Tl+ flux in the experiment on F380Y/beta2Delta is -0.00659; in the experiment on F380Y/beta4, -0.0146; in experiment [1], 0.0174; in the experiment on R275C, -0.11; in the experiment on R275C/beta1 it was 0.0176; in the experiment on R275C/beta2Delta, 0.0029. The values for the log fold change Tl+ flux in the experiment on R275C/beta4 and in the experiment with R275C/Slo1WT/beta2 were 0.0146 and -0.011, respectively.
Consider `O=c1[nH]cnc2c1ncn2[C@H]1CC[C@@H](CO)O1`, for which the log fold change Tl+ flux in the experiment with F380Y/beta2Delta is 0.0117; in the experiment on F380Y/beta4, -0.00261; in experiment [1] it was 0.0216; in the experiment with R275C it was -0.0353; with R275C/beta1, -0.00622; in the experiment with R275C/beta2Delta, -0.00829. The values for the log fold change Tl+ flux in the experiment with R275C/beta4 and in the experiment on R275C/Slo1WT/beta2 were 0.000837 and 0.00413, respectively.
